Assay results reported in PubChem BioAssay AID1159580 (chemical genetic matrix, 2015).
Values joined by “and” are separate entries in the source; they are usually repeats but may differ in a detail not shown here. Equal values may be shown once. Out of some 5,500 compounds screened, about 2,000 (36%) were called active. Not shown: some 18% with an inconclusive outcome. Cut-off read from the data, not from the text of the source: active = normalized growth mostly below about 0.91 (no sharp cut-off); inconclusive = no clear call, values can overlap the other calls; inactive = mostly above about 0.92. The list shows a part of the results.

Assay: chemical genetic growth profiling, strain panel (AID 1159580);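 note: tested at 20 µM; growth read once vehicle control cultures reached saturation at 30 °C; 1 = growth at the plate median or of vehicle wells; lower values mean less growth of the strain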
Details: S. cerevisiae deletion strains, growth OD

Measured: normalized growth

Nc1nc(=S)c2[nH]cnc2[nH]1
inactive: locus YAL013W, strain DEP1, stronger effect = lower value 1.01 | locus YAL021C, strain ccr4, stronger effect = lower value 0.946 | locus YAL026C, strain drs2, stronger effect = lower value 0.971 | locus YAL030W, strain snc1, stronger effect = lower value 0.975 | locus YBL061C, strain skt5, stronger effect = lower value 0.988 | locus YBR009C, strain hhf1, stronger effect = lower value 1.03 | locus YBR021W, strain FUR4, stronger effect = lower value 0.999 | locus YBR023C, strain chs3, stronger effect = lower value 0.969 | locus YBR171W, strain sec66, stronger effect = lower value 0.974 | locus YBR229C, strain ROT2, stronger effect = lower value 1 | locus YBR231C, strain swc5, stronger effect = lower value 1.03 | locus YBR279W, strain paf1, stronger effect = lower value 0.973 | locus YCL011C, strain gbp2, stronger effect = lower value 0.971 | locus YCL016C, strain dcc1, stronger effect = lower value 0.947 | locus YCL029C, strain bik1, stronger effect = lower value 1.01 | locus YCL061C, strain MRC1, stronger effect = lower value 0.993 | locus YCL069W, strain vba3, stronger effect = lower value 0.976 | locus YCR088W, strain abp1, stronger effect = lower value 0.98 | locus YDL005C, strain med2, stronger effect = lower value 0.965 | locus YDL035C, strain GPR1, stronger effect = lower value 1.02 | locus YDL040C, strain nat1, stronger effect = lower value 0.982 | locus YDL074C, strain BRE1, stronger effect = lower value 1.01 | locus YDL101C, strain DUN1, stronger effect = lower value 1.01 | locus YDL134C, strain PPH21, stronger effect = lower value 1.01 | locus YDL185W, strain tfp1, stronger effect = lower value 0.996 | locus YDL192W, strain arf1, stronger effect = lower value 1.01 | locus YDR001C, strain nth1, stronger effect = lower value 0.982 | locus YDR069C, strain doa4, stronger effect = lower value 0.982 | locus YDR101C, strain arx1, stronger effect = lower value 0.986 | locus YDR137W, strain rgp1, stronger effect = lower value 0.967 | locus YDR150W, strain NUM1, stronger effect = lower value 1.01 | locus YDR159W, strain sac3, stronger effect = lower value 0.957 | locus YDR162C, strain NBP2, stronger effect = lower value 1.02 | locus YDR195W, strain ref2 0.988 | locus YDR297W, strain sur2, stronger effect = lower value 1 | locus YDR318W, strain mcm21, stronger effect = lower value 1 | locus YDR334W, strain swr1, stronger effect = lower value 0.962 | locus YDR335W, strain msn5, stronger effect = lower value 0.98 | locus YDR388W, stronger effect = lower value 0.998 | locus YDR392W, strain spt3, stronger effect = lower value 0.859 | locus YDR502C, strain sam2, stronger effect = lower value 1 | locus YEL003W, strain gim4, stronger effect = lower value 0.988 | locus YEL037C, strain rad23, stronger effect = lower value 0.973 | locus YEL061C, strain CIN8 (second series), stronger effect = lower value 0.975 | locus YEL061C, strain CIN8, stronger effect = lower value 1.01 | locus YER015W, strain faa2, stronger effect = lower value 0.983 | locus YER016W, strain bim1, stronger effect = lower value 0.942 | locus YER110C, stronger effect = lower value 1 | locus YER111C, strain swi4, stronger effect = lower value 0.959 | locus YER155C, strain BEM2 (second series), stronger effect = lower value 1 | locus YER155C, strain BEM2, stronger effect = lower value 1.02 | locus YER167W, strain BCK2, stronger effect = lower value 1.01 | locus YFR010W, strain ubp6, stronger effect = lower value 1 | locus YGL078C, strain dbp3, stronger effect = lower value 0.997 | locus YGL086W, strain mad1, stronger effect = lower value 0.997 | locus YGL167C, strain pmr1, stronger effect = lower value 0.979 | locus YGL173C, strain kem1, stronger effect = lower value 0.98 | locus YGL227W, strain vid30, stronger effect = lower value 0.973 | locus YGL240W, strain doc1, stronger effect = lower value 1.01 | locus YGL248W, strain PDE1, stronger effect = lower value 1.01 | locus YGL253W, strain hxk2, stronger effect = lower value 0.961 | locus YGR078C, strain PAC10, stronger effect = lower value 0.988 | locus YGR135W, strain pre9, stronger effect = lower value 0.998 | locus YGR229C, strain SMI1, stronger effect = lower value 0.99 | locus YGR252W, strain gcn5, stronger effect = lower value 0.981 | locus YHR013C, strain ard1, stronger effect = lower value 0.93 | locus YHR027C, strain rpn1, stronger effect = lower value 0.99 | locus YHR030C, strain SLT2, stronger effect = lower value 1.02 and 0.978 | locus YHR079C, strain IRE1 (second series), stronger effect = lower value 1 | locus YHR079C, strain IRE1, stronger effect = lower value 0.998 | locus YHR094C, strain hxt1, stronger effect = lower value 0.998 | locus YHR129C, strain ARP1, stronger effect = lower value 1.01 | locus YHR142W, strain chs7, stronger effect = lower value 0.945 | locus YHR200W, strain rpn10, stronger effect = lower value 0.998 | locus YIL066C, strain RNR3, stronger effect = lower value 1.01 | locus YIL073C, strain SPO22, stronger effect = lower value 1.04 | locus YIL125W, strain kgd1, stronger effect = lower value 0.995 | locus YIR030C, strain dcg1, stronger effect = lower value 1 | locus YJL092W, strain hpr5, stronger effect = lower value 0.991 | locus YJL095W, strain BCK1 (second series), stronger effect = lower value 0.964 | locus YJL095W, strain BCK1, stronger effect = lower value 1.02 and 0.979 | locus YJL115W, strain asf1, stronger effect = lower value 0.972 | locus YJL129C, strain trk1, stronger effect = lower value 0.936 | locus YJL134W, strain LCB3, stronger effect = lower value 1 | locus YJL154C, strain vps35, stronger effect = lower value 0.971 | locus YJL164C, strain tpk1, stronger effect = lower value 0.998 | locus YJL166W, strain qcr8, stronger effect = lower value 1.01 | locus YJL168C, strain set2, stronger effect = lower value 0.995 | locus YJL187C, strain SWE1 (second series), stronger effect = lower value 1.01 | locus YJL187C, strain SWE1, stronger effect = lower value 0.981 | locus YJR043C, strain POL32, stronger effect = lower value 1.01 | locus YJR066W, strain TOR1, stronger effect = lower value 0.949
